Screens deposited in PubChem BioAssay by National Center for Advancing Translational Sciences (NCATS).
Most compounds without a hit are left out; they make up all but 0.32% or so of the library.
SNCA expr inhib: reduces expression of the alpha-synuclein gene; HEK-293 SNCA-luciferase knock-in, luminescence, 24 h; AID 1671194; 140,000 compounds, 0.17% hits; Potency, µM (titrated, usually from 57.2 µM), usual class: inhibitors; note: nearly all actives have a fitted effect of over 45% in size
GPT2 inhibitor: GPT2 alanine aminotransferase inhibition; Q8TD30; Recombinant GPT2, coupled pyruvate oxidase/HRP Amplex Red fluorescence; Potency, µM (series often up to 57.7 µM), hits mostly inhibitors; 100,000 compounds, 0.25% hits; note: nearly all actives have a fitted effect of over 60% in size
Target sequence (Q8TD30 whole entry, looked up): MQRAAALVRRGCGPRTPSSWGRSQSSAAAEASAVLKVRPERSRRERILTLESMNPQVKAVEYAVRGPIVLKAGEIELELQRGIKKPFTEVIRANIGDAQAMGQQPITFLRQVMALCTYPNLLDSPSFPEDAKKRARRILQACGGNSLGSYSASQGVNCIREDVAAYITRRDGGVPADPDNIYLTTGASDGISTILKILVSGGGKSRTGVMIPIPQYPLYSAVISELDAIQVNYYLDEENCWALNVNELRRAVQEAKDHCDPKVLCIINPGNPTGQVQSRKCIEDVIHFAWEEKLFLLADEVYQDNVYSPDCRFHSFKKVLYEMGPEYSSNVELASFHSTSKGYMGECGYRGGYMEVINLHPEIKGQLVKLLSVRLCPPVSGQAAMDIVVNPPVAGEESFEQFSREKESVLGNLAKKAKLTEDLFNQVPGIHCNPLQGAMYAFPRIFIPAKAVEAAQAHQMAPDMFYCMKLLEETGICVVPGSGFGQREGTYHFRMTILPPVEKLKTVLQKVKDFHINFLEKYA
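Inhibition is scored from Amplex Red fluorescence generated when pyruvate oxidase and HRP act on pyruvate released by GPT2. Reactions contain 10ng/uL enzyme, 250uM a-KG and 2mM L-alanine and run 30 min at room temperature.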
SNCA viab count: counter-screen for SNCA expression inhibitors: cell viability | Potency, µM (top dose mostly 57.1 µM), actives largely listed as cytotoxic | AID 1671193 | 150,000 compounds, 0.12% hits | HEK-293-SNCA-luc viability, GF-AFC fluorescence, 24 h; note: nearly all actives have a fitted effect of over 30% in size
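HEK-293-SNCA-luc cells (1500/well) plated 24 h, then exposed 24 h to a dilution series; GF-AFC added 30 min at 37C, fluorescence 405/540 nm; normalised to medium-only and DMSO wells, Hill fit.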
Hits are given with their value; n = inactive; u = inconclusive; x = no result shown; ! = not active in a repeat; [ ] = dose if it differs, or a comment. Calls come from the whole dose curve; as a rule, active = well fitted curve in the direction sought with a large enough effect; inconclusive = small, poorly fitted or top-dose-only effect, or another doubt; inactive = no such curve, though single readings can be large; an effect the other way counts as inactive or inconclusive.

SMILES	SNCA expr inhib	GPT2 inhibitor	SNCA viab count
COc1ccc(-c2nn(-c3ccc(C)cc3C)c(OC(C)=O)c2-c2ccc(NC(C)=O)cc2)c(OC)c1	n	u	n
COc1ccc(CC2CCOC3(CCN(C(=O)c4ccco4)CC3)C2)cc1 (configuration not stated)	n	n	n
Cc1cccc(CSc2nnc(CCCCCN)o2)c1	14.1µM	x	n
CC(C)NC(=O)C1CCCCN1Cc1ccc(-c2ccsc2)cc1 (configuration not stated)	n	n	n
C[C@H]1COC2=C1C(=O)C(=O)c1c2ccc2c1CCCC2(C)C	n	17.2µM	n
CCC(=O)Nc1ccc(-c2c(-c3cc(OC)cc(OC)c3)nn(-c3ccc(C)cc3)c2OC(C)=O)cc1	n	6.3µM	n
O=C(Cc1ccc(F)cc1)NCCNC(=O)c1cccc(-c2ccc(C(F)(F)F)cc2)c1	n	n	n
Cc1ccc(C(=O)N(CCCN)[C@@H](c2oc3cc(Cl)ccc3c(=O)c2Cc2ccccc2)C(C)C)cc1	u	n	u
Cc1nn2c(c1-c1cccnc1N1CCOCC1)N(Cc1ccccc1)CCC2	u	n	n
O=C(NCCc1ccc(Cl)cc1)c1ccc2nnc(-c3ccc(OC(F)(F)F)cc3)n2c1	n	n	n
CS(=O)(=O)N(Cc1ccccc1)c1ccc(C(=O)Nc2cccc(Cl)c2)cc1	n	x	6.3µM
NC[C@@H]1O[C@H](C23CC4CC(CC(C4)C2)C3)Cc2c1ccc(O)c2O	u	n	n
O=C1COc2ccc(Nc3ccc(Cl)cc3)nc2CN1Cc1nc2ccccc2s1	u	n	32µM
COCCCNC(=O)c1ccc2nc(-c3cccc(C)n3)oc2c1	n	n	n
Cc1nn(-c2ccccc2[N+](=O)[O-])c(C)c1[C@@H]1C=C[C@@H](NCc2ccc(C(C)C)cc2)C1	n	n	20µM
COc1ccc(Nc2ccnc(N3CCN(C(=O)Cc4cccc(Cl)c4)CC3)n2)cc1	u	n	u
Nc1cc(C(F)(F)F)ccc1S	n	28µM	n
Nc1ncnc2c1ncn2[C@@H]1O[C@H](COP(=O)(O)CP(=O)(O)OP(=O)(O)O)[C@@H](O)[C@H]1O	n	n	n
COc1ccc(S(=O)(=O)N2CC(=O)N(CC3CC3)C3(CCCCC3)C2)cc1	n	n	n
CC(C)[C@H](NC(=O)OCc1ccccc1)C(=O)N[C@H](C=O)Cc1ccccc1	n	n	n
COc1ccc(-c2cnc3[nH]cc(CC(=O)N4CCCC4)c3c2)cc1	n	u	n
CN(C)S(=O)(=O)N1CCCC1Cc1noc(-c2ccccc2)n1 (configuration not stated)	n	n	n
NC[C@@H]1O[C@H](c2ccccc2)Cc2c1ccc(O)c2O	n	20µM	n
CC(C)[C@H](CO)Nc1nc(Nc2ccc(C(=O)O)c(Cl)c2)c2ncn(C(C)C)c2n1	u	n	n
CC(C)N1[N]C(=C2C=c3cc(O)ccc3=N2)c2c(N)ncnc21	n	0.61µM	u
SMILES	SNCA expr inhib	GPT2 inhibitor	SNCA viab count
CCOC(=O)c1ccc(O)c(O)c1	n	28µM	n
COc1ccc(Nc2cc3c(cn2)CN(CCc2ccccc2)CCN3)cc1	n	n	n
O=C(NCC1CCCCCC1)C1CCCN(c2nccc(Nc3ccccc3F)n2)C1 (configuration not stated)	u	n	n[12.5 µM]
O=S(=O)(c1ccccc1)c1nc(-c2ccc(F)cc2)oc1NCc1ccccc1	n	x	n
O=C(Nc1ccc(C(=O)N2CCCCC2)cc1)c1nsc2ccccc12	10µM	x	n
Cc1ccc(-c2c(C(=O)NCc3cccc(C(F)(F)F)c3)nc3sccn23)cc1	u	n	n
COC(=O)c1ccc2c(c1)nc(NC(=O)c1ccccc1)n2CCCc1ccccc1	x	n	n
CCCOc1ccc(CN2C(=O)C(=O)c3cccc(C)c32)cc1	n	x	n
O=C(NCc1ccccc1)[C@@H]1CCCN1c1nccc(Nc2ccccc2Cl)n1	n	n	n[12.5 µM]
COc1cc(O)c2c(c1)C1OC1C[C@H](O)[C@H](O)C(=O)C=CC[C@H](C)OC2=O (some centres not stated)	n	n	u
C[C@](N)(Cc1ccc(O)cc1)C(=O)O	n	n	n
CC(C)N1C[C@H](O)C[C@H]1c1nnc2n1CCN(C(=O)c1cccs1)C2	u	n	n[12.5 µM]
COc1cc2c(NC3CCN(C(C)C)CC3)nc(N3CCC(F)(F)CC3)nc2cc1OCCCN1CCCC1	x	n	24µM
COc1cccc([S+](=O)([O-])NC[C@@H]2CC[C@H]3C[C@@H]2C3(C)C)c1	7.1µM	n	u
COc1ccccc1OCCC1CCN(C(=O)c2cccc(F)c2)C1 (configuration not stated)	n	n	n
O=C(Nc1cccc(C(F)(F)F)c1)c1nc2c(o1)CCN(Cc1ccccc1)CC2	n	u	n
O=C(NC1CCCN(c2cc(-c3ccc(F)cc3)[nH]n2)C1)c1ccc2cc[nH]c2c1 (configuration not stated)	n	n	n
NC(=O)NO	1.4µM!	n	n
Cc1cccc(C(=O)Nc2ccc(S(=O)(=O)N(Cc3ccccc3)c3ccccc3)cc2)c1	n	x	n
COc1ccccc1-c1cccc(CN2CCCC(C(=O)N3CCC(c4ccccc4)CC3)C2)c1 (configuration not stated)	n	n	n
COc1ccc(C(=O)N2CCc3nc(C4CC4)nc(-c4ccc(OC)cc4)c3C2)cc1	n	n	n
CCc1cnn2c(NCc3ccc[n+]([O-])c3)cc(N3CCCC[C@@H]3CCO)nc12	0.061µM	n	u
CNC(=O)c1cccc2c1CCN2C(=O)Nc1ccc(F)cc1	u	n	n
CCCn1cc2c3c(cccc31)CN(C(=O)COc1ccc(F)cc1)CC2	n	n	n
O=S(=O)(c1ccccc1F)N1CCC(F)(c2nc(Cc3ccccc3)no2)CC1	n	n	n
SMILES	SNCA expr inhib	GPT2 inhibitor	SNCA viab count
COC(=O)c1sccc1NC(=O)N1CCCC1Cc1noc(Cc2ccccc2)n1 (configuration not stated)	n	n	n
C[C@H](C(=O)NCCN1CCOCC1)C1CC[C@@]2(C)Cc3sc(-c4ccccc4)nc3[C@@H](C)[C@@H]2[C@H]1O (some centres not stated)	0.79µM	n	n
CCC(C)S(=O)(=O)c1oc(-c2cccs2)nc1S(=O)(=O)c1ccccc1 (configuration not stated)	u	x	2.8µM
CC(C)(C)c1cnc(CSc2cnc(NC(=O)C3CCNCC3)s2)o1	1.52µM	n	u
CCN1CCN(Cc2ccc(NC(=O)c3ccc(C)c(Oc4ncnc5[nH]c(C)cc45)c3)cc2C(F)(F)F)CC1	x	n	u
CCOC(=O)c1ccc(NC2CCCCC2)c(N)c1	x	3.5µM	n
COc1cc([C@H]2Oc3cc([C@H]4Oc5cc(O)cc(O)c5C(=O)[C@H]4O)ccc3O[C@H]2CO)ccc1O	u	12.2µM	n
CCOC(=O)C1CCCN(C(=O)c2cc(-c3cc(Cl)cc(Cl)c3)c3nncn3n2)C1 (configuration not stated)	n	n	n
